Several values for one entry are separate records, joined by “and”; a condition that tells them apart may be missing. Equal values may be shown once. In all, about 13,000 compounds were measured (“IFI”: median about 4, highest 2% from about 17 on). What follows is part of a selection rich in the highest values, with near analogues and random picks from the rest.
assay: GSK_TCMDC: Inhibition Frequency Index (IFI). The number of non-kinase HTS assays where a compound showed > 50 % inhibition, expressed as a percentage of the number of such assays in which the compound was tested; format: functional

Row | SMILES | IFI
1 | CN1C2CCC1c1cc(NC(=O)c3cc(-c4ccc(Cl)cc4)cs3)ccc12 (stereo not given) | 13.3%
2 | COc1cccc(CC(C)NCC(O)c2cccc(Cl)c2)c1 (stereo not given) | 1.44%
3 | CC(=O)C1(c2ccccc2)CCN(CCC(NC(=O)c2cc(C(F)(F)F)cc(C(F)(F)F)c2)c2ccc(Cl)c(Cl)c2)CC1 (stereo not given) | 1.45%
4 | CN(C)CCc1c[nH]c2ccc(C(=O)Nc3ccc(-c4ccncc4)cc3)cc12 | 5.19%
5 | CC(Cc1ccc(OCc2ccc(CCN(C)C)cc2)cc1)NCCc1cccc(Cl)c1 (stereo not given) | 5.84%
6 | O=C(Nc1ccccc1C(F)(F)F)NC1CCC(CN2CCC(c3c[nH]c4ccccc34)CC2)CC1 (stereo not given) | 4.29% and 2.14%
7 | CC(Cc1ccc(OCCCCOc2ccccc2)cc1)NCCCN1CCOCC1 (stereo not given) | 30.1%
8 | COc1ccc(C2CNCc3c2cc(OC)c(OC)c3Cl)cc1 (stereo not given) | 2.94%
9 | CC(C)CNCc1ccc(-c2cccc(CN(C(=O)CCC3CCCC3)C3CCN(Cc4ccccc4)CC3)c2)cc1 | 9.29%
10 | COC(=O)c1ccc(CC(C)NCC(O)c2cccc(OCc3ccccc3)c2)cc1 (stereo not given) | 5.76%
11 | COc1ccc(N(c2nc(-c3cc(Cl)ccc3Cl)cs2)C2CCNCC2)cc1 | 23.1%
12 | COc1cccc(O)c1CNCC(O)c1cccc(C(F)(F)F)c1 (stereo not given) | 0.78%
13 | CC(Cc1ccc(Oc2ccccc2)cc1)NCC(O)c1cccc(C(F)(F)F)c1 (stereo not given) | 4.96%
14 | CC(Cc1ccc(OC2CCCCC2)cc1)NCC(O)c1cccc(Cl)c1 (stereo not given) | 21.7%
15 | Cn1nc(C(F)(F)F)cc1-c1ccc(C(=O)NC2CCC(CN3CCC(c4c[nH]c5ccccc45)CC3)CC2)s1 (stereo not given) | 6.16%
16 | O=C(/C=C/c1ccccc1Cl)NC1CCC(CN2CCC(c3c[nH]c4ccccc34)CC2)CC1 (stereo not given) | 5.04% and 6.94%
17 | CC(Cc1ccc(OCCCCOc2ccccc2)cc1)NCCc1ccccc1Cl (stereo not given) | 28%
18 | CNCCCN(C)C(=O)Oc1c(Br)c(C)nc(C)c1-c1ccc(Oc2ccc(OC(F)(F)F)cc2)cc1 | 7.41%
19 | CC(Cc1ccc(Oc2ccc(Cl)cc2)cc1)NCC(O)c1cccc(Cl)c1 (stereo not given) | 7.3%
20 | Cc1cc(NC(=O)[C@@H](Nc2ccc(C#N)c3ccccc23)C2CCCCC2)ccc1F | 3.85%
21 | N[C@@H](CCN1CCC(c2cccc(O)c2)CC1)Cc1ccc(F)c(F)c1 | 12.1%
22 | O=C(NC1CCC(CN2CCC(c3c[nH]c4ccccc34)CC2)CC1)c1cc2cccc([N+](=O)[O-])c2[nH]1 (stereo not given) | 3.65%
23 | O=C(NCc1ccccc1)c1nn(CCCN2CCC3(CC2)C(=O)NCN3c2ccccc2)cc1-c1ccc(Cl)c(Cl)c1 | 24.3%
24 | CC[C@H]1CN2CC[C@H]1C[C@H]2[C@H](O)c1cc(-c2ccccc2C)nc2ccc(OC)cc12 | 5.44%
25 | COC(C(=O)OCCC1CCCN1C)(c1ccccc1)c1ccccc1 (stereo not given) | 2.19%

Row | SMILES | IFI
26 | O=C(c1cc(C(F)(F)F)cc(C(F)(F)F)c1)N1CCC(CCN2CCC3(CC2)C(=O)NCN3c2ccccc2)CC1Cc1ccc(Cl)c(Cl)c1 (stereo not given) | 20%
27 | O=C1c2ccccc2CCC1CCN1CC=C(c2c[nH]c3ccccc23)CC1 (stereo not given) | 2.92%
28 | Cc1ccc(CC(C)NC[C@H](O)c2cccc(Cl)c2)cc1 (stereo not given in full) | 4.38% and 0.72%
29 | CN(C(=O)OCc1ccccc1)C1CCC(CCN2CCC3(CC2)C(=O)NCN3c2cccc(C(F)(F)F)c2)(c2ccccc2)CC1 (stereo not given) | 8.63%
30 | COc1ccc(F)cc1-c1csc(N(c2ccc(F)cc2)C2CCNCC2)n1 | 14.4%
31 | CCOC(=O)c1c(CN2CCN(C)CC2)n(Cc2ccccc2)c2cc(Br)c(O)cc12 | 5.56%
32 | CCCCCCC(C)(C)c1cc(O)c2c3c(c(=O)oc2c1)CCN(Cc1ccccc1)C3 | 2.22%
33 | CN(c1cc(NC(=O)c2cccs2)ccn1)C1CCN(Cc2ccccc2)CC1 | 2.78%
34 | CC(Cc1ccc(OCCCCOc2ccccc2)cc1)NCCC1CCCN1C (stereo not given) | 32.5%
35 | CC(=O)N(Cc1cccc(-c2cccc(CNCc3ccc4c(c3)OCO4)c2)c1)C1CCN(Cc2ccccc2)CC1 | 4.51%
36 | O=C(/C=C/c1ccccc1Cl)NC1CCC(CN2C3CCC2CC(c2c[nH]c4ccccc24)C3)CC1 (stereo not given) | 6.38%
37 | O=C(C=Cc1ccc(Br)cc1)NC1CCC(CN2CCC(c3c[nH]c4ccccc34)CC2)CC1 (stereo not given) | 6.38%
38 | COc1ccc(C=CC(=O)NC2CCC(CN3CCC(c4c[nH]c5ccccc45)CC3)CC2)cc1 (stereo not given) | 7.19% and 5.04%
39 | CNCCN(C)C(=O)Oc1c(Br)c(C)nc(C)c1-c1ccc(Oc2ccc(OC(F)(F)F)cc2)cc1 | 12.4%
40 | CC(Cc1ccc(NC(=O)[C@H](C)NCCc2cccc(Cl)c2)cc1)NCCc1cccc(Cl)c1 (stereo not given in full) | 9.35%
41 | CC(Cc1ccc(NC(=O)CCNCc2ccccc2)cc1)NCCc1cccc(Cl)c1 (stereo not given) | 32.4%
42 | CC(Cc1ccc(NC(=O)CCCc2ccccc2)cc1)NCCc1cccc(Cl)c1 (stereo not given) | 4.29%
43 | N#Cc1c(F)cc(N2CCC(NCC[C@H](N)Cc3ccc(F)c(F)c3)CC2)cc1F | 21.9%
44 | CC(Cc1ccc(OCCCCOc2ccccc2)cc1)NCCCc1nc2ccccc2[nH]1 (stereo not given) | 33.3%
45 | CCCCCc1cc(O)c2c(c1)OC(C)(C)CC2C1=CCN(Cc2ccccc2)CC1 (stereo not given) | 2.86%
46 | CC(=O)Nc1ccc2[nH]cc(C3CCN(CC4CCN(C(=O)/C=C/c5ccc(Cl)c(Cl)c5)CC4)CC3)c2c1 | 1.46%
47 | Cc1csc(-c2ccc3[nH]cc(C4=CCN(C)CC4)c3c2)n1 | 0%
48 | COc1cccc(CCNC(C)Cc2ccc(OCCCCOc3ccccc3)cc2)c1 (stereo not given) | 31%
49 | O=C(NCc1ccc(S(=O)(=O)N2CCC(CN3CCC(c4c[nH]c5ccccc45)CC3)CC2)s1)c1ccccc1 | 6.85%
50 | O=C(Nc1ccc(Cl)c(Cl)c1)N1CCC(CN2CCC(c3c[nH]c4ccccc34)CC2)CC1 | 4.23%

Row | SMILES | IFI
51 | CC[C@H]1CN2CC[C@H]1C[C@H]2[C@H](O)c1cc(N2CCCC(CO)C2)nc2ccc(OC)cc12 (stereo not given in full) | 0%
52 | C[C@H](Cc1ccc(OCCCCCCOc2ccccc2)cc1)NC[C@H](O)c1cccc(Cl)c1 | 7.64%
53 | Fc1ccc(N(c2nc(-c3cc(F)cc(C(F)(F)F)c3)cs2)C2CCNCC2)cc1 | 17.1%
54 | O=C(c1cc(C(=O)NCc2ccc(Cl)cc2)c(=O)n(Cc2ccc(Cl)cc2)c1)c1cc(Cl)ccc1O | 0%
55 | CC(Cc1ccc(OCc2ccccc2)cc1)NCC(O)c1cccc(Cl)c1 (stereo not given) | 15.6%
56 | O=C1NCN(c2ccc(O)cc2)C12CCN(CCCC(c1ccc(F)cc1)c1ccc(F)cc1)CC2 | 4.32%
57 | CCCCCCCCNCC(O)c1ccc(Cl)c(Cl)c1 (stereo not given) | 11.1%
58 | CCCCCOc1ccc(CC(C)NCC(O)c2cccc(Cl)c2)cc1 (stereo not given) | 4.86%
59 | CN1CC=C(c2c[nH]c3ccc(Sc4ccccc4)cc23)CC1 | 3.7%
60 | COc1cc(NC(=O)c2nn(CCCN3CCC4(CC3)C(=O)NCN4c3ccccc3)cc2-c2ccc(Cl)c(Cl)c2)cc(OC)c1OC | 15.4%
61 | CC(Cc1ccc(OCCCCOc2ccccc2)cc1)NCCCn1ccnc1 (stereo not given) | 32.6%
62 | CNCCCCCCOc1ccc(CC(C)NCC(O)c2cccc(C(F)(F)F)c2)cc1 (stereo not given) | 7.8%
63 | Cc1nc(C)c(-c2ccc(Oc3ccc(OC(F)(F)F)cc3)cc2)c(OC(=O)N(CCNC(C)C)C(C)C)c1Br | 18%
64 | O=C(C=Cc1ccc(F)c(Br)c1)N1CCC(CN2CCC(c3c[nH]c4ccccc34)CC2)CC1 | 6.62%
65 | CC(Cc1ccc(OCCOc2ccccc2)cc1)NCC(O)c1cccc(Cl)c1 (stereo not given) | 6.38%
66 | C[C@H](Cc1ccc(OCCCCCCOc2ccccc2)cc1)NC[C@@H](O)c1cc(Br)no1 | 13.5%
67 | COc1cccc(C(=O)C2CC2CN2CC=C(c3c(C)[nH]c4ccccc34)CC2)c1 (stereo not given) | 3.74%
68 | O=C(Nc1cc(C(F)(F)F)cc(C(F)(F)F)c1)c1cc(Cl)ccc1O | 33.3%
69 | CC(Cc1ccc(OCCOc2ccccc2)cc1)NCC(O)c1cccc(C(F)(F)F)c1 (stereo not given) | 2.9%
70 | c1ccc(C(OCCC2CCN(Cc3cccc4cccnc34)CC2)c2ccccc2)cc1 | 3.1%
71 | O=C1Nc2cccc3c2C1(CCCCN1CC=C(c2c[nH]c4ncccc24)CC1)CCC3 (stereo not given) | 4.41%
72 | COC(C(=O)OCCC1CCCN1C)(c1ccccc1)C1CCCCC1 (stereo not given) | 1.45%
73 | COc1cccc(CN2CCC(CCOC(c3ccccc3)c3ccccc3)CC2)c1O | 3.1%
74 | CC1CN=C(Nc2ncc(Cl)cc2Cl)N1 (stereo not given) | 0.7%
75 | CCC1(C)N=C(N)N=C(N)N1c1ccc(Cl)cc1 (stereo not given) | 0%

— ChEMBL document CHEMBL1157539, “Thousands of chemical starting points for antimalarial lead identification” (Nature, 2010)
